According to the supplement of paper PMC4466140:

Columns and labels:
Test in all cases: SPOT peptide array binding signal intensity (averaged, normalized) (arbitrary units (background-subtracted, floor 0; scale differs between SH3 domains)); higher = stronger binding of the SH3 domain to the peptide
AgAbp1 = biological target: AgAbp1
In short: (§1)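 GST-SH3 fusions from four yeast species, purified on glutathione Sepharose, were incubated at 10 μg/ml overnight at 4°C on membranes of synthetic 15-mer peptides in which cysteines were replaced with serines. Binding signal is the normalized, background-subtracted spot intensity averaged over replicates, in domain-specific arbitrary units.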

AgBbc1 = biological target: AgBbc1
In short: as §1

AgBem1-D1 = biological target: AgBem1-D1
In short: as §1

AgBzz1-D1 = biological target: AgBzz1-D1
In short: as §1

AgBzz1-D2 = biological target: AgBzz1-D2
In short: as §1

AgCyk3 = biological target: AgCyk3
In short: as §1

AgFus1 = biological target: AgFus1
In short: as §1

AgHof1 = biological target: AgHof1
In short: as §1

AgHse1 = biological target: AgHse1
In short: as §1

AgLsb1 = biological target: AgLsb1
In short: as §1

AgLsb4 = biological target: AgLsb4
In short: as §1

AgMyo5 = biological target: AgMyo5
In short: as §1

AgNbp2 = biological target: AgNbp2
In short: as §1

AgRvs167 = biological target: AgRvs167
In short: as §1

AgSho1 = biological target: AgSho1
In short: as §1

AgSla1-D1-D2 = biological target: AgSla1-D1-D2
In short: as §1

AgSla1-D3 = biological target: AgSla1-D3
In short: as §1

CaAbp1-D1 = biological target: CaAbp1-D1
In short: as §1

CaAbp1-D2 = biological target: CaAbp1-D2
In short: as §1

CaBbc1 = biological target: CaBbc1
In short: as §1

CaBem1-D1 = biological target: CaBem1-D1
In short: as §1

CaBzz1-D1 = biological target: CaBzz1-D1
In short: as §1

CaBzz1-D2 = biological target: CaBzz1-D2
In short: as §1

CaCyk3 = biological target: CaCyk3
In short: as §1

CaFus1 = biological target: CaFus1
In short: as §1

CaHof1 = biological target: CaHof1
In short: as §1

CaHse1 = biological target: CaHse1
In short: as §1

CaLsb1 = biological target: CaLsb1
In short: as §1

CaLsb4 = biological target: CaLsb4
In short: as §1

CaMyo5 = biological target: CaMyo5
In short: as §1

CaNbp2 = biological target: CaNbp2
In short: as §1

CaRvs167 = biological target: CaRvs167
In short: as §1

CaRvs167-3 = biological target: CaRvs167-3
In short: as §1

CaSho1 = biological target: CaSho1
In short: as §1

CaSla1-D1-D2 = biological target: CaSla1-D1-D2
In short: as §1

CaSla1-D3 = biological target: CaSla1-D3
In short: as §1

ScAbp1 = biological target: ScAbp1
In short: as §1

ScBbc1 = biological target: ScBbc1
In short: as §1

ScBem1-D1 = biological target: ScBem1-D1
In short: as §1

ScBzz1-D1 = biological target: ScBzz1-D1
In short: as §1

ScBzz1-D2 = biological target: ScBzz1-D2
In short: as §1

ScCyk3 = biological target: ScCyk3
In short: as §1

ScFus1 = biological target: ScFus1
In short: as §1

ScHof1 = biological target: ScHof1
In short: as §1

ScHse1 = biological target: ScHse1
In short: as §1

ScLsb1 = biological target: ScLsb1
In short: as §1

ScLsb2 = biological target: ScLsb2
In short: as §1

ScLsb3 = biological target: ScLsb3
In short: as §1

ScLsb4 = biological target: ScLsb4
In short: as §1

ScMyo3 = biological target: ScMyo3
In short: as §1

ScMyo5 = biological target: ScMyo5
In short: as §1

ScNbp2 = biological target: ScNbp2
In short: as §1

ScPex13 = biological target: ScPex13
In short: as §1

ScRvs167 = biological target: ScRvs167
In short: as §1

ScSho1 = biological target: ScSho1
In short: as §1

ScSla1-D1-D2 = biological target: ScSla1-D1-D2
In short: as §1

ScSla1-D3 = biological target: ScSla1-D3
In short: as §1

SpAbp1-D1 = biological target: SpAbp1-D1
In short: as §1

SpBbc1 = biological target: SpBbc1
In short: as §1

SpBzz1-D1 = biological target: SpBzz1-D1
In short: as §1

SpBzz1-D2 = biological target: SpBzz1-D2
In short: as §1

SpCyk3 = biological target: SpCyk3
In short: as §1

SpHof1 = biological target: SpHof1
In short: as §1

SpHof1-2 = biological target: SpHof1-2
In short: as §1

SpHof1-3 = biological target: SpHof1-3
In short: as §1

SpHse1 = biological target: SpHse1
In short: as §1

SpLsb1 = biological target: SpLsb1
In short: as §1

SpLsb4 = biological target: SpLsb4
In short: as §1

SpMyo1 = biological target: SpMyo1
In short: as §1

SpNbp2 = biological target: SpNbp2
In short: as §1

SpPex13 = biological target: SpPex13
In short: as §1

SpRvs167 = biological target: SpRvs167
In short: as §1

SpSla1-D1-D2 = biological target: SpSla1-D1-D2
In short: as §1

SpSla1-D3 = biological target: SpSla1-D3
In short: as §1

MPAPPPPPPPPPGAF
SPOT peptide array binding signal intensity (AgAbp1): ≤ 0
SPOT peptide array binding signal intensity (AgBbc1): 3.81e-06
SPOT peptide array binding signal intensity (AgBem1-D1): ≤ 0
SPOT peptide array binding signal intensity (AgBzz1-D1): ≤ 0
SPOT peptide array binding signal intensity (AgBzz1-D2): 19.5
SPOT peptide array binding signal intensity (AgCyk3): ≤ 0
SPOT peptide array binding signal intensity (AgFus1): ≤ 0
SPOT peptide array binding signal intensity (AgHof1): 51.2
SPOT peptide array binding signal intensity (AgHse1): ≤ 0
SPOT peptide array binding signal intensity (AgLsb1): ≤ 0
SPOT peptide array binding signal intensity (AgLsb4): ≤ 0
SPOT peptide array binding signal intensity (AgMyo5): 822
SPOT peptide array binding signal intensity (AgNbp2): ≤ 0
SPOT peptide array binding signal intensity (AgRvs167): ≤ 0
SPOT peptide array binding signal intensity (AgSho1): ≤ 0
SPOT peptide array binding signal intensity (AgSla1-D1-D2): ≤ 0
SPOT peptide array binding signal intensity (AgSla1-D3): 0.5
SPOT peptide array binding signal intensity (CaAbp1-D1): 18.5
SPOT peptide array binding signal intensity (CaAbp1-D2): ≤ 0
SPOT peptide array binding signal intensity (CaBbc1): 0.25
SPOT peptide array binding signal intensity (CaBem1-D1): 40
SPOT peptide array binding signal intensity (CaBzz1-D1): 970
SPOT peptide array binding signal intensity (CaBzz1-D2): 69.1
SPOT peptide array binding signal intensity (CaCyk3): ≤ 0
SPOT peptide array binding signal intensity (CaFus1): 33
SPOT peptide array binding signal intensity (CaHof1): ≤ 0
SPOT peptide array binding signal intensity (CaHse1): 4.62
SPOT peptide array binding signal intensity (CaLsb1): ≤ 0
SPOT peptide array binding signal intensity (CaLsb4): ≤ 0
SPOT peptide array binding signal intensity (CaMyo5): 66
SPOT peptide array binding signal intensity (CaNbp2): 29
SPOT peptide array binding signal intensity (CaRvs167): ≤ 0
SPOT peptide array binding signal intensity (CaRvs167-3): 2.75
SPOT peptide array binding signal intensity (CaSho1): 13.8
SPOT peptide array binding signal intensity (CaSla1-D1-D2): ≤ 0
SPOT peptide array binding signal intensity (CaSla1-D3): ≤ 0
SPOT peptide array binding signal intensity (ScAbp1): ≤ 0
SPOT peptide array binding signal intensity (ScBbc1): ≤ 0
SPOT peptide array binding signal intensity (ScBem1-D1): ≤ 0
SPOT peptide array binding signal intensity (ScBzz1-D1): 27.5
SPOT peptide array binding signal intensity (ScBzz1-D2): ≤ 0
SPOT peptide array binding signal intensity (ScCyk3): ≤ 0
SPOT peptide array binding signal intensity (ScFus1): ≤ 0
SPOT peptide array binding signal intensity (ScHof1): ≤ 0
SPOT peptide array binding signal intensity (ScHse1): 4.25
SPOT peptide array binding signal intensity (ScLsb1): ≤ 0
SPOT peptide array binding signal intensity (ScLsb2): ≤ 0
SPOT peptide array binding signal intensity (ScLsb3): ≤ 0
SPOT peptide array binding signal intensity (ScLsb4): ≤ 0
SPOT peptide array binding signal intensity (ScMyo3): 1010
SPOT peptide array binding signal intensity (ScMyo5): 634
SPOT peptide array binding signal intensity (ScNbp2): ≤ 0
SPOT peptide array binding signal intensity (ScPex13): 71.9
SPOT peptide array binding signal intensity (ScRvs167): ≤ 0
SPOT peptide array binding signal intensity (ScSho1): 5.75
SPOT peptide array binding signal intensity (ScSla1-D1-D2): ≤ 0
SPOT peptide array binding signal intensity (ScSla1-D3): 0.125
SPOT peptide array binding signal intensity (SpAbp1-D1): 7
SPOT peptide array binding signal intensity (SpBbc1): ≤ 0
SPOT peptide array binding signal intensity (SpBzz1-D1): 1360
SPOT peptide array binding signal intensity (SpBzz1-D2): 5.62
SPOT peptide array binding signal intensity (SpCyk3): ≤ 0
SPOT peptide array binding signal intensity (SpHof1): 0.5
SPOT peptide array binding signal intensity (SpHof1-2): 7.75
SPOT peptide array binding signal intensity (SpHof1-3): 4.25
SPOT peptide array binding signal intensity (SpHse1): 17.5
SPOT peptide array binding signal intensity (SpLsb1): ≤ 0
SPOT peptide array binding signal intensity (SpLsb4): ≤ 0
SPOT peptide array binding signal intensity (SpMyo1): 521
SPOT peptide array binding signal intensity (SpNbp2): ≤ 0
SPOT peptide array binding signal intensity (SpPex13): ≤ 0
SPOT peptide array binding signal intensity (SpRvs167): 43.4
SPOT peptide array binding signal intensity (SpSla1-D1-D2): ≤ 0
SPOT peptide array binding signal intensity (SpSla1-D3): ≤ 0
